Results filed as inconclusive are left out. The source made the active and inactive calls. Calls come from the whole dose curve; as a rule, active = well fitted curve in the direction sought with a large enough effect in the repeat runs; inconclusive = weak or mixed curves; inactive = no such curve, though single readings can be large; an effect the other way counts as inactive or inconclusive.
Tests used:
[1] = qHTS RealTime-Glo MT Cell Viability Assay in HEK293 cells - 16 hour (AID 1224872); conditions: RealTime-Glo luminescence; series mostly up to 76.8 µM; note: top concentration of the series differs between compounds; nearly all actives have a fitted effect of over 50% in size
Summary of the method: (§1)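 Luminescence generated by NanoLuc from substrate produced by living HEK293 cells served as the viability signal. Each value reflects the reading at its stated time point during continuous 40 h compound exposure at 37 C.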

[2] = qHTS RealTime-Glo MT Cell Viability Assay in HepG2 cells - 8 hour (AID 1224873); conditions: RealTime-Glo luminescence; series mostly up to 76.8 µM; note: nearly all actives have a fitted effect of over 55% in size
Summary of the method: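 HepG2 cells mixed with RealTime-Glo MT reagents (NanoLuc plus cell-permeant prosubstrate) were seeded at 600 cells/well, incubated 5 h at 37 C/5% CO2, then pinned with compounds in DMSO; nonlytic luminescence tracked viability during 40 h treatment.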

[3] = qHTS RealTime-Glo MT Cell Viability Assay in HEK293 cells - 40 hour (AID 1224874); conditions: RealTime-Glo luminescence; max response: hits give low values; note: nearly all actives have a fitted effect of over 50% in size
Summary of the method: (§2)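 Kinetic, non-lysing viability readout. Seed HEK293 (600/well) with reagent, incubate 5 h at 37 C/5% CO2, pin 23 nL compound in DMSO, incubate at 37 C, read luminescence at 0, 8, 16, 24, 32, 40 h.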

[4] = A CellTox Green Cytotoxicity Assay to monitor cytotoxicity in HEK293 cells - 24 hour (AID 1224875); conditions: CellTox Green fluorescence; series mostly up to 76.8 µM; note: nearly all actives have a fitted effect of over 45% in size
Summary of the method: (§3)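 Real-time, in one plate: 600 HEK293 cells/well with dead-cell DNA dye, pinned compound after 5 h, 37 C incubation over 40 h; viable cells give no appreciable fluorescence.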

[5] = qHTS RealTime-Glo MT Cell Viability Assay in HepG2 cells - 32 hour (AID 1224877); conditions: RealTime-Glo luminescence; series mostly up to 76.8 µM; note: nearly all actives have a fitted effect of over 55% in size
Summary of the method: (§4)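 Tox21 10K library screened in qHTS format on HepG2 cells carrying RealTime-Glo reagents. Compounds were added after a 5 h preincubation, and the luminescent signal from continuous culture was measured repeatedly during 40 h treatment.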

[6] = qHTS RealTime-Glo MT Cell Viability Assay in HEK293 cells - 0 hour (AID 1224880); conditions: RealTime-Glo luminescence; series mostly up to 76.8 µM; note: top concentration of the series differs between compounds; nearly all actives have a fitted effect of over 45% in size
Summary of the method: as §2

[7] = A CellTox Green Cytotoxicity Assay to monitor cytotoxicity in HEK293 cells - 32 hour (AID 1224881); conditions: CellTox Green fluorescence; series mostly up to 76.8 µM; note: nearly all actives have a fitted effect of over 40% in size
Summary of the method: as §3

[8] = A CellTox Green Cytotoxicity Assay to monitor cytotoxicity in HepG2 cells - 0 hour (AID 1224882); conditions: CellTox Green fluorescence; series mostly up to 76.8 µM; note: nearly all actives have a fitted effect of over 35% in size
Summary of the method: (§5)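 Cytotoxicity was tracked as dead-cell DNA fluorescence in HepG2 cells treated with test compounds at 37 C; each time-point value comes from one kinetic series spanning 0, 8, 16, 24, 32 and 40 h.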

[9] = A CellTox Green Cytotoxicity Assay to monitor cytotoxicity in HEK293 cells - 8 hour (AID 1224884); conditions: CellTox Green fluorescence; series mostly up to 76.8 µM; note: nearly all actives have a fitted effect of over 35% in size
Summary of the method: as §3

[10] = qHTS RealTime-Glo MT Cell Viability Assay in HepG2 cells - 16 hour (AID 1224885); conditions: RealTime-Glo luminescence; series mostly up to 76.8 µM; note: nearly all actives have a fitted effect of over 50% in size
Summary of the method: as §4

[11] = qHTS RealTime-Glo MT Cell Viability Assay in HEK293 cells - 24 hour (AID 1224886); conditions: RealTime-Glo luminescence; series mostly up to 76.8 µM; note: top concentration of the series differs between compounds; nearly all actives have a fitted effect of over 50% in size
Summary of the method: as §1

[12] = qHTS RealTime-Glo MT Cell Viability Assay in HEK293 cells - 8 hour (AID 1224887); conditions: RealTime-Glo luminescence; series mostly up to 76.8 µM
Summary of the method: as §2

[13] = A CellTox Green Cytotoxicity Assay to monitor cytotoxicity in HEK293 cells - 16 hour (AID 1224888); conditions: CellTox Green fluorescence; series mostly up to 76.8 µM; note: nearly all actives have a fitted effect of over 35% in size
Summary of the method: as §3

[14] = A CellTox Green Cytotoxicity Assay to monitor cytotoxicity in HepG2 cells - 8 hour (AID 1224890); conditions: CellTox Green fluorescence; series mostly up to 76.8 µM; note: nearly all actives have a fitted effect of over 45% in size
Summary of the method: as §5

[15] = A CellTox Green Cytotoxicity Assay to monitor cytotoxicity in HepG2 cells - 16 hour (AID 1224876); conditions: CellTox Green fluorescence; series mostly up to 76.8 µM; note: nearly all actives have a fitted effect of over 45% in size
Summary of the method: as §5

[16] = A CellTox Green Cytotoxicity Assay to monitor cytotoxicity in HepG2 cells - 24 hour (AID 1224878); conditions: CellTox Green fluorescence; series mostly up to 76.8 µM; note: nearly all actives have a fitted effect of over 45% in size
Summary of the method: as §5

[17] = A CellTox Green Cytotoxicity Assay to monitor cytotoxicity in HepG2 cells - 40 hour (AID 1224879); conditions: CellTox Green fluorescence; series mostly up to 76.8 µM; note: nearly all actives have a fitted effect of over 40% in size
Summary of the method: as §5

[18] = A CellTox Green Cytotoxicity Assay to monitor cytotoxicity in HepG2 cells - 32 hour (AID 1224883); conditions: CellTox Green fluorescence; series mostly up to 76.8 µM; note: nearly all actives have a fitted effect of over 50% in size
Summary of the method: as §5

[19] = qHTS RealTime-Glo MT Cell Viability Assay in HepG2 cells - 0 hour (AID 1224889); conditions: RealTime-Glo luminescence; series mostly up to 76.8 µM; note: nearly all actives have a fitted effect of over 50% in size
Summary of the method: as §4

[20] = qHTS assay to identify small molecule antagonists of the estrogen receptor alpha (ER-alpha) signaling pathway using the BG1 cell line in the presence of 0.1 nM 17-beta-estradiol - cell viability counter screen (AID 1259241); conditions: VM7Luc4E2 (BG1) viability, CellTiter-Fluor protease, 22 h, 0.1 nM estradiol agonist added; series mostly up to 92.4 µM; note: nearly all actives have a fitted effect of over 40% in size
Summary of the method: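 Cytotoxicity counter-screen: live-cell protease activity measured by fluorescence (30 min reagent step) in the same wells. Cells were VM7Luc4E2 with endogenous ER-alpha and ERE-driven luciferase, treated 22 hr at 37C alongside 0.1 nM 17beta-estradiol final.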
% is set by controls: 0 for no effect and ±100 for the full control effect.

N#CC(Br)(Br)C(N)=O
inactive: Potency [1] | outcome [2] | max response [3] -10% | Potency [4] | Potency [5] | outcome [6] | Potency [7] | outcome [8] | Potency [9] | Potency [10] | Potency [11] | Potency [12] | Potency [13] | Potency [14]

COc1cc(CCN)cc(OC)c1OC
inactive: Potency [1] | outcome [2] | Potency [4] | Potency [15] | Potency [5] | Potency [16] | Potency [17] | outcome [6] | Potency [7] | outcome [8] | Potency [18] | Potency [9] | Potency [10] | Potency [11] | Potency [12] | Potency [13] | outcome [19] | Potency [14] | outcome [20]

CN(C)C(=O)Oc1cc(OC(=O)N(C)C)cc(C(O)CNC(C)(C)C)c1 (configuration not stated)
inactive: Potency [1] | outcome [2] | Potency [4] | Potency [15] | Potency [5] | Potency [16] | Potency [17] | outcome [6] | Potency [7] | outcome [8] | Potency [18] | Potency [9] | Potency [11] | Potency [12] | Potency [13] | outcome [19] | Potency [14] | outcome [20]

CCCCCCC(=O)CCCCCC/C=C/C[C@@H](O)[C@H](O)[C@@](N)(CO)C(=O)O
inactive: activity change, negative = cytotoxicity [1] -2.21% [at 15.8 µM] | viability change, negative = cytotoxic [2] 1.7% [at 15.8 µM] | max response [3] 2.74% | activity change [4] -5.64% [at 15.8 µM, hits give high values] | cytotoxicity [16] -14.9% [at 15.8 µM] | cytotoxicity increase [17] -21.5% [at 15.8 µM] | activity change, negative = cytotoxicity [6] 3.85% [at 15.8 µM] | cytotoxicity increase [7] -8.63% [at 15.8 µM] | cytotoxicity increase [18] -23.6% [at 15.8 µM] | cytotoxicity increase [9] -3.97% [at 15.8 µM] | activity change, negative = cytotoxic [10] 1.68% [at 15.8 µM] | activity change, negative = cytotoxicity [11] -0.165% [at 15.8 µM] | activity change, negative = cytotoxicity [12] -1.55% [at 15.8 µM] | activity change [13] -6.94% [at 15.8 µM, hits give high values] | activity change, negative = cytotoxicity [20] 7.82% [at 19 µM]

C=CCc1cc(OC)c2c(c1)OCO2
inactive: Potency [1] | outcome [2] | max response [3] 8.43% | Potency [15] | Potency [5] | Potency [16] | Potency [17] | outcome [6] | outcome [8] | Potency [18] | Potency [9] | Potency [10] | Potency [11] | Potency [12] | outcome [19] | Potency [14] | outcome [20]

Cc1ccc(S(=O)(=O)N[C@@H](CCCCN)C(=O)CCl)cc1
inactive: Potency [1] | outcome [2] | Potency [4] | Potency [15] | Potency [5] | Potency [16] | Potency [17] | outcome [6] | Potency [7] | outcome [8] | Potency [18] | Potency [9] | Potency [10] | Potency [11] | Potency [12] | Potency [13] | outcome [19] | Potency [14] | outcome [20]

Cn1c(N)nc2c3cccnc3ccc21
inactive: Potency [1] | outcome [2] | Potency [4] | Potency [15] | Potency [5] | Potency [16] | Potency [17] | outcome [6] | outcome [8] | Potency [18] | Potency [9] | Potency [11] | Potency [12] | Potency [13] | outcome [19] | Potency [14]

COc1ccc(C=O)cc1O
inactive: Potency [1] | outcome [2] | Potency [4] | Potency [15] | Potency [5] | Potency [16] | Potency [17] | outcome [6] | Potency [7] | outcome [8] | Potency [18] | Potency [11] | Potency [12] | Potency [13] | Potency [14] | outcome [20]

CS(=O)(=O)c1ccc(C(=O)C2C(=O)CCCC2=O)c(Cl)c1COCC(F)(F)F
inactive: Potency [1] | outcome [2] | Potency [4] | Potency [15] | Potency [5] | Potency [16] | Potency [17] | outcome [6] | Potency [7] | outcome [8] | Potency [18] | Potency [9] | Potency [10] | Potency [11] | Potency [12] | Potency [13] | outcome [19] | Potency [14] | outcome [20]

NNC(N)=O
inactive: Potency [1] | outcome [2] | Potency [4] | Potency [15] | Potency [5] | Potency [16] | Potency [17] | outcome [6] | Potency [7] | outcome [8] | Potency [18] | Potency [9] | Potency [10] | Potency [11] | Potency [12] | Potency [13] | outcome [19] | Potency [14] | outcome [20]

CCC1(c2cccc(O)c2)CCCCN(C)C1 (configuration not stated)
inactive: Potency [1] | outcome [2] | Potency [4] | Potency [15] | Potency [5] | Potency [16] | Potency [17] | outcome [6] | Potency [7] | outcome [8] | Potency [18] | Potency [9] | Potency [10] | Potency [11] | Potency [12] | Potency [13] | outcome [19] | Potency [14] | outcome [20]

O=P(O)(O)CN(CP(=O)(O)O)CP(=O)(O)O
inactive: outcome [2] | activity change [4] 29.5% [at 15.8 µM, hits give high values] | Potency [15] | Potency [5] | Potency [16] | Potency [17] | cytotoxicity increase [7] 21.6% [at 15.8 µM] | outcome [8] | Potency [18] | cytotoxicity increase [9] 30% [at 15.8 µM] | Potency [10] | activity change [13] 27.1% [at 15.8 µM, hits give high values] | outcome [19] | Potency [14] | outcome [20]

CN(C)C1CCCCC1
inactive: outcome [2] | Potency [4] | Potency [15] | Potency [16] | Potency [17] | outcome [6] | Potency [7] | Potency [18] | Potency [9] | Potency [10] | Potency [12] | Potency [13] | Potency [14] | outcome [20]

CC#Cc1cc(C)nc(Nc2ccccc2)n1
inactive: outcome [2] | Potency [4] | Potency [15] | Potency [5] | Potency [16] | Potency [17] | outcome [6] | Potency [7] | outcome [8] | Potency [18] | Potency [9] | Potency [10] | Potency [13] | outcome [19] | Potency [14] | outcome [20]

N=C(N)[Se]
inactive: Potency [1] | outcome [2] | Potency [4] | Potency [15] | Potency [5] | Potency [17] | outcome [6] | Potency [7] | Potency [18] | Potency [9] | Potency [10] | Potency [11] | Potency [12] | Potency [13] | Potency [14] | outcome [20]
